# Experimental data from PubChem BioAssay AID1159580 (chemical genetic matrix, 2015).
# Among all 5,500 compounds or so, about 2,000 (36%) were called active. Inconclusive results (about 18%) are left out. The list shows a part of the results. Values without a mark were called inactive. Rule as the data show it: active = normalized growth mostly below about 0.91 (no sharp cut-off); inconclusive = no clear call, values can overlap the other calls; inactive = mostly above about 0.92.
# Assay: chemical genetic growth profiling, strain panel (AID 1159580);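 also: tested at 20 µM; growth read once vehicle control cultures reached saturation at 30 °C; 1 = growth at the plate median or of vehicle wells; lower values mean less growth of the strain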
# Conditions: growth OD
# [1] = S. cerevisiae deletion strains, locus YAL013W, strain DEP1, active compounds read low
# [2] = S. cerevisiae deletion strains, locus YBR229C, strain ROT2, active compounds read low
# [3] = S. cerevisiae deletion strains, locus YDL101C, strain DUN1, active compounds read low
# [4] = S. cerevisiae deletion strains, locus YDR150W, strain NUM1, active compounds read low
# [5] = S. cerevisiae deletion strains, locus YEL061C, strain CIN8, active compounds read low
# [6] = S. cerevisiae deletion strains, locus YGR078C, strain PAC10, active compounds read low
# [7] = S. cerevisiae deletion strains, locus YHR030C, strain SLT2, active compounds read low
# [8] = S. cerevisiae deletion strains, locus YHR087W, strain rtc3, active compounds read low
# [9] = S. cerevisiae deletion strains, locus YJR043C, strain POL32, active compounds read low
# [10] = S. cerevisiae deletion strains, locus YJR075W, strain HOC1, active compounds read low
# [11] = S. cerevisiae deletion strains, locus YKL190W, strain CNB1, active compounds read low
# [12] = S. cerevisiae deletion strains, locus YLR039C, strain RIC1, active compounds read low
# [13] = S. cerevisiae deletion strains, locus YLR058C, strain SHM2 (second series), active compounds read low
# [14] = S. cerevisiae deletion strains, locus YLR085C, strain ARP6, active compounds read low
# [15] = S. cerevisiae deletion strains, locus YLR262C, strain YPT6, active compounds read low
# [16] = S. cerevisiae deletion strains, locus YML094W, strain GIM5, active compounds read low
# [17] = S. cerevisiae deletion strains, locus YMR219W, strain ESC1, active compounds read low
# [18] = S. cerevisiae deletion strains, locus YMR263W, strain SAP30, active compounds read low
# [19] = S. cerevisiae deletion strains, locus YMR307W, strain GAS1, active compounds read low
# [20] = S. cerevisiae deletion strains, locus YNL153C, strain GIM3, active compounds read low
# [21] = S. cerevisiae deletion strains, locus YNL298W, strain CLA4 (second series), active compounds read low
# [22] = S. cerevisiae deletion strains, locus YNL322C, strain KRE1, active compounds read low
# [23] = S. cerevisiae deletion strains, locus YNR030W, strain Alg12, active compounds read low
# [24] = S. cerevisiae deletion strains, locus YPL055C, strain LGE1, active compounds read low
# [25] = S. cerevisiae deletion strains, locus YPL241C, strain CIN2, active compounds read low
# [26] = S. cerevisiae deletion strains, locus YPR135W, strain CTF4, active compounds read low
# [27] = S. cerevisiae strains, strain wild type, active compounds read low
smiles,measurement,setting,value
CCOC(=O)c1nnc2cc(C)nn2c1C,normalized growth,[1],0.981
same,normalized growth,[2],1.01
same,normalized growth,[3],0.98
same,normalized growth,[4],0.951
same,normalized growth,[5],1
same,normalized growth,[6],1
same,normalized growth,[7],1.01
same,normalized growth,[8],1
same,normalized growth,[9],0.987
same,normalized growth,[10],1.03
same,normalized growth,[11],0.995
same,normalized growth,[12],1.04
same,normalized growth,[13],1.01
same,normalized growth,[14],1
same,normalized growth,[15],1.06
same,normalized growth,[16],0.968
same,normalized growth,[17],1
same,normalized growth,[18],0.95
same,normalized growth,[19],0.989
same,normalized growth,"S. cerevisiae deletion strains, locus YNL128W, strain TEP1, active compounds read low",1.01
same,normalized growth,[20],0.988
same,normalized growth,[21],1.03
same,normalized growth,[22],1
same,normalized growth,[23],1.03
same,normalized growth,[24],0.923
same,normalized growth,[25],0.986
same,normalized growth,[26],1
same,normalized growth,[27],1.02
CCn1nc(C)cc1C(=O)O,normalized growth,[1],0.992
same,normalized growth,[2],1.01
same,normalized growth,[3],1.03
same,normalized growth,[4],0.914
same,normalized growth,[5],1.03
same,normalized growth,[6],1.02
same,normalized growth,[7],1.07
same,normalized growth,[8],1.01
same,normalized growth,"S. cerevisiae deletion strains, locus YJL187C, strain SWE1, active compounds read low",1.02
same,normalized growth,[9],0.962
same,normalized growth,[10],1.02
same,normalized growth,[11],1.02
same,normalized growth,[12],1.1
same,normalized growth,[13],1.02
same,normalized growth,[14],1.3 [resistant] (active)
same,normalized growth,[15],1.07
same,normalized growth,[16],1.02
same,normalized growth,[17],1.01
same,normalized growth,[18],0.987
same,normalized growth,[19],1.24
same,normalized growth,[20],1
same,normalized growth,[21],1.04
same,normalized growth,[22],0.999
same,normalized growth,[23],1.02
same,normalized growth,[24],0.931
same,normalized growth,[25],1.03
same,normalized growth,[26],0.994
same,normalized growth,[27],1.02
